# Bioassay records: PubChem, National Center for Advancing Translational Sciences (NCATS)
# A selection: hits, their analogues and other compounds. The true share with any hit is near 2.8%.
# Pol iota inh: blocks human DNA polymerase iota activity; Q9UNA4; Pol iota fluorescent replication assay, 10 min; Potency, µM (top dose mostly 115 µM), most hits filed as inhibitors; 390,000 tested, 1% active
#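 Fluorescent replication assay read twice, at 0 min and 10 min after adding 50 nM (final) substrate. Enzyme (10 nM) and compounds were first incubated 15 min at room temperature; enzyme-free buffer wells were negative controls.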
# PI4K2A block: inhibitors of human PI4K2A; Q9BTU6; purified PI4K2A, ADP-Glo luminescence, 1 h; active compounds read low; activity change, negative = inhibition, % at 76.9 µM; 420,000 tested, 0.13% active; AID 1346378; in the data active means activity change below about -50%; inconclusive means mostly about -30% to -49%
# Target sequence (Q9BTU6 whole entry, looked up): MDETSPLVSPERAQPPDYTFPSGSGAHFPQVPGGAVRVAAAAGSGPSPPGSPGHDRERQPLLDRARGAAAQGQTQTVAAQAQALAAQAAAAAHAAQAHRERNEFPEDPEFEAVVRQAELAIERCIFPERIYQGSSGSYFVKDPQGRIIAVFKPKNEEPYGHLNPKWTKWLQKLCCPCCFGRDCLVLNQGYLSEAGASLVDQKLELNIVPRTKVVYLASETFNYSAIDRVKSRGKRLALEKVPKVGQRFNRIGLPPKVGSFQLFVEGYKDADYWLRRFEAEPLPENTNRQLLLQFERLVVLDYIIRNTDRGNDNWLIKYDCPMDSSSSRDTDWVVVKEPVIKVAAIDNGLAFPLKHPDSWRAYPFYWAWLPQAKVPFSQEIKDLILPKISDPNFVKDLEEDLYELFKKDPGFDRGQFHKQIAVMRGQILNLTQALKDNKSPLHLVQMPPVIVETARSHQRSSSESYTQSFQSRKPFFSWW
#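 ADP-Glo luminescence measured ADP generated by PI4K2A enzyme (4 ug/mL before mixing) with 1.2 mM PI substrate (pre-mix) and 300 microM ATP (pre-mix). Tris pH7.5 buffer with MgCl2, Triton X-100; 1 h reaction at ambient temperature.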
# POLB inh: blocks human DNA polymerase beta activity. P06746. Pol beta primer extension/strand displacement, fluorescence kinetic. Potency, µM (top dose mostly 114 µM), most hits filed as inhibitors. 340,000 tested, 1.3% active
#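 Pol beta (10 nM) was preincubated with compound for 15 min at room temperature. The reaction was then started with 50 nM substrate and read immediately and after a further 10 min at room temperature.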
# POLK inh: blocks human DNA polymerase kappa activity. AID 588579. Potency, µM (series often up to 107 µM), usual class: inhibitors. Q9UBT6. 400,000 tested, 0.53% active. purified Pol kappa, fluorescent DNA synthesis assay, 10 min
#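 Kinetic fluorescence readout at 0 and 10 min followed reaction start with substrate at 50 nM final. Beforehand, enzyme (10 nM Pol kappa) stood 15 min with compound at room temperature; buffer-only wells were negative controls.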
# Pol eta inh: DNA polymerase eta (human) inhibition | recombinant Pol eta, fluorescent DNA replication assay | Potency, µM (titrated, usually from 114 µM), actives largely listed as inhibitors | 390,000 tested, 1.2% active | AID 588591
#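 Pol eta (10 nM) was preincubated with compounds for 15 min at room temperature, after which fluorescent replication substrate (50 nM final) was added to start the reaction. Fluorescence was read kinetically at 0 and 10 min.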
# PI5P4K alpha inh: PI5P4K alpha (human) kinase inhibition. max response, %. P48426. 330,000 tested, 1.2% active. AID 652105. PI5P4Kalpha enzyme, ADP-Glo luminescence, 60 min; active compounds read low; active means max response of -50% or lower; inconclusive means between -30% and -50%; inactive means -30% or higher; further: value at the top dose of about 77 µM
#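 Luminescence from ADP-Glo served as readout of PI5P4Kalpha activity in a qHTS format. Reaction: enzyme, substrate, compound, ATP at 5 microM final, 60 min at RT.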
# Hits are given with their value; n = inactive; u = inconclusive; x = no result shown. Unless noted, the call rests on the fitted dose curve; in most records, active means well fitted inhibition curve with a large enough effect; inconclusive means small, poorly fitted or top-dose-only effect, or another doubt; inactive means no such curve, though single readings can be large or run the other way.
SMILES,Pol iota inh,PI4K2A block,POLB inh,POLK inh,Pol eta inh,PI5P4K alpha inh
COc1ccccc1-c1cc2nc(-c3ccccc3)cc(N3CCN(C(=O)c4ccco4)CC3)n2n1,x,n,x,x,n,n
CCOC(=O)c1cnc(SCC(=O)Nc2cc(OC)ccc2OC)nc1N,n,n,22µM,n,u,n
O=C1/C(=C\c2ccco2)SC(=S)N1c1ccccc1,u,n,28.2µM,n,u,n
COc1ccc(CCN(C)C(=O)COC(=O)/C=C/c2ccc(C)o2)cc1OC,50.1µM,n,x,u,u,n
COc1ccc(/C=N/NC(=O)c2ccc(=O)[nH]n2)cc1OC,100µM,n,7.94µM,u,u,n
COc1ccc(-c2cc(=O)c3c(O)cc(O[C@@H]4OC(COC5OC(C)C(O)C(O)[C@@H]5O)C(O)C(O)C4O)cc3o2)cc1 (stereo partly drawn),x,x,x,n,x,x
CCn1c(SCC(=O)N/N=C/C(C)=C\c2ccco2)nnc1-c1ccccc1,45µM,n,28µM,u,u,n
CCC(=O)N1CCc2cc(CNC(=O)c3cccc(N(C)C)c3)ccc21,n,n,n,n,n,x
CN(C)c1ccc(C=Nc2ccccc2C(N)=O)cc1,89µM,n,n,n,n,n
COC(=O)c1sccc1S(=O)(=O)N(CC(=O)Nc1cc(C)cc(C)c1)c1ccc(Cl)cc1,n,n,n,n,n,x
N#C/C(=C\c1ccc(Sc2ccccc2)o1)c1nc2ccccc2[nH]1,n,n,40µM,n,u,n
O=C(O)c1ccc(N=Nc2c(O)[nH]c3ccc(Br)cc23)cc1,n,n,n,n,u,n
CC1=C(C(=O)OCc2ccc3nsnc3c2)N2C(=O)[C@@H](NC(=O)OCc3ccc4nsnc4c3)[C@H]2SC1,u,x,x,n,x,x
O=[N+]([O-])c1cc2oc3c(c2c(C=NCc2ccncc2)c1O)CCCC3,u,n,18µM,u,u,-81
O=C(Cn1nc(-c2ccccc2)c2ccccc2c1=O)Nc1ccc(F)cc1,n,n,n,n,n,n
O=C(O/N=C1/CCCc2occc21)c1ccc(F)cc1,n,n,n,n,n,-58.2
O=C(O)Cn1cnc2scc(-c3cccs3)c2c1=O,u,n,20µM,n,20µM,n
O=C(/C=C/c1ccc(/C=C/C(=O)Nc2ccc(C3=NCCN3)cc2)cc1)Nc1ccc(C2=NCCN2)cc1,x,x,x,18.9µM,x,x
Cc1ccc(-n2ncc3c(NCCCn4ccnc4)ncnc32)cc1,n,n,n,n,n,x
Cc1cccc(NS(=O)(=O)c2ccc3[nH]c(=O)oc3c2)c1C,n,n,x,n,n,n
O=C1NC(c2ccccc2Br)=N/C1=C\c1ccco1,u,n,u,79µM,n,n
CCOc1ccccc1C(=O)Nc1cccc(-c2nc3ccccc3s2)c1,n,n,n,n,n,x
COc1ccccc1C(=O)NC(=S)NNC(=O)c1sc2ccccc2c1Cl,n,n,n,n,u,-52.0
Cc1cc2c(c(=O)n1-c1ccccc1)C1O[C@](c3ccsc3)(Cc3ccccc31)O2,x,x,5.01µM,x,x,x
O=C1ON=C(c2ccccc2)/C1=C/c1cccnc1,n,n,n,n,n,n
SMILES,Pol iota inh,PI4K2A block,POLB inh,POLK inh,Pol eta inh,PI5P4K alpha inh
O=C(N/N=C/c1ccc2c(c1)OCO2)c1cc(-c2ccco2)nc2ccccc12,3.16µM,n,x,u,u,-54.8
CCOC(=O)[C@@]12CCCC=C1N(CCc1ccc(Cl)cc1)C(=O)[C@H]2CC(=O)NCc1cccc(C(F)(F)F)c1,x,n,x,x,x,x
O=C(COC(=O)c1ccc(Br)o1)NCCc1ccccc1,n,n,n,n,n,n
CCN1CCN(Cc2ccc(NC(=O)c3cc(NC(=O)c4ccc5n[nH]nc5c4)cc(OC)c3)cc2C(F)(F)F)CC1,n,n,n,n,n,n
Cc1ccc(NC(=O)/C(C#N)=C/c2cc(C)n(-c3ccc(Br)cc3)c2C)cc1C,n,n,n,n,n,x
O=C(O)/C(=C\c1ccco1)NC(=O)c1cccc2ccccc12,u,n,n,50.1µM,50.1µM,x
O=C1C=C(Nc2ccccc2)c2ccccc2C1=O,22.4µM,n,n,n,u,n
CCCn1cc(S(=O)(=O)CC(=O)Nc2ccc(OCC)cc2)c2ccccc21,n,n,89.1µM,n,n,n
O=C(/C=C/c1c(F)cccc1Cl)c1ccc(O)cc1,u,n,n,n,n,n
Fc1ccc(Br)cc1C1C=C(c2ccc(Br)s2)Nc2ncnn21 (stereo not drawn),u,n,10µM,n,28.2µM,n
CCN(CC)S(=O)(=O)c1cc(NC(=O)CSc2nnc(N)s2)ccc1C,n,n,x,n,n,n
Cc1cc([N+](=O)[O-])nn1CC(=O)NCCCN1CCOCC1,n,n,u,n,n,n
COc1ccccc1CNC(=O)c1cc(-c2cc(F)ccc2OC(C)C)n[nH]1,x,n,x,x,x,n
CC(C)C(NC(=O)/C(=C/c1ccco1)NC(=O)c1ccc(Br)o1)C(=O)O (stereo not drawn),u,n,39.8µM,u,20µM,n
Cc1nc2sc(C(=O)NC3CC3)c(N)c2c(C)c1Cl,x,n,x,x,x,x
CCOc1ccccc1NC(=O)Cn1c(=O)n(-c2ccc(C)cc2)c(=O)c2c1cnn2C,n,n,n,n,n,x
NS(=O)(=O)c1cc(Cl)c(NC(=O)COC(=O)c2ccccn2)c(Cl)c1,40µM,n,x,n,79µM,u
O=C(O)c1cccc(S(=O)(=O)Nc2ccc([N+](=O)[O-])cc2O)c1,u,n,n,u,n,n
COc1ccc(-c2cc3nc[nH]c(=O)c3s2)cc1,n,n,n,n,n,n
Cc1ccc(S(=O)(=O)NCC(=O)N(CC(=O)NCC2CCCO2)Cc2ccco2)cc1 (stereo not drawn),n,n,12.6µM,n,n,n
CCOC(=O)c1cnc(SCC(=O)Nc2ccc(NC(C)=O)c(OC)c2)nc1N,n,u,n,n,n,x
O=C(CCC1CCN(Cc2ccccc2)CC1)c1ccc2c(c1)NCCCC2,x,n,x,x,x,x
